The whole screen tested about 350,000 compounds, of which about 31,000 (8.9%) were called active. About 15% were inconclusive and are not listed. The entries come from a sample that favours actives as a whole. Where a call stands in place of a potency, no number is given. Unmarked numbers belong to inactive results. Calls come from the whole dose curve; as a rule, active = well fitted inhibition curve with a large enough effect; inconclusive = small, poorly fitted or top-dose-only effect; inactive = no such curve, though single readings can be large or run the other way.
target: Histone-lysine N-methyltransferase EHMT2 (Homo sapiens) (UniProt Q96KQ7); test: qHTS Assay for Inhibitors of Histone Lysine Methyltransferase G9a; conditions: G9a H3K9 monomethylation, AlphaScreen, 2 h; series mostly up to 59 µM; note: nearly all actives have a fitted effect of over 75% in size
Summary of the method: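 Step 1: enzyme (final 20 nM) with compound, 15 min RT. Step 2: substrate peptide 500 nM and SAM 20 uM, 2 h RT. Step 3: anti-H3K9me1 antibody and AlphaScreen beads, 10 min, then plate read.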
Potency is the fitted concentration of half-maximal effect.

Chain of Histone-lysine N-methyltransferase EHMT2 (Homo sapiens) (Q96KQ7 913-1193 limits assumed): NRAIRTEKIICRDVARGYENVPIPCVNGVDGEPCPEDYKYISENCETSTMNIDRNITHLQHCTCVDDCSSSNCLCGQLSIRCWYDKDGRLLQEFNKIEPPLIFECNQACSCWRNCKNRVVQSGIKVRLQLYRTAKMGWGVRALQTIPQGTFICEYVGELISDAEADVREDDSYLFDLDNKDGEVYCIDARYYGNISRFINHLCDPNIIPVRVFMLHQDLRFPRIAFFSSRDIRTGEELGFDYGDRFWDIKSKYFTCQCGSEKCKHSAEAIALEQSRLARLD

| SMILES | Potency | activity, negative = inhibition |
| --- | --- | --- |
| O=C(Nc1ccc(Cl)cc1)C1c2cccc[n+]2CC(=O)N1Cc1ccc2c(c1)OCO2 (stereo not drawn) | 22.4 µM (active) |  |
| CC(OC(=O)CCCOc1ccccc1)C(=O)Nc1ccc(Cl)cn1 (stereo not drawn) | inactive |  |
| COc1cc(CN2CCN(Cc3ccc(C)cc3)CC2)c([N+](=O)[O-])cc1OC | 4.47 µM (active) |  |
| CCc1c(C)nc(N2CCN(Cc3ccccc3)CC2)[nH]c1=O |  | -41.6% [at 12.7 µM] |
| O=C(C1=C(O)C(=O)N(c2ncccn2)C1c1cccs1)c1ccco1 (stereo not drawn) | 10 µM (active) |  |
| CCCNC(=O)C1CCN(c2nc3ccc(C)cc3[nH]2)CC1 | inactive |  |
| CCN(CCCNC(=O)c1c(C)oc2ncn(CC(C)C)c(=O)c12)Cc1ccccc1 | inactive |  |
| Cc1cc(C)c(NC(=O)Cn2c(SCC(=O)NCc3ccccc3)nc3ccccc32)c(C)c1 | inactive |  |
| CCOC(=O)c1cc2c(=O)n3ccccc3nc2n(CC2CCCO2)c1=NC(=O)c1ccc(C(C)(C)C)cc1 (stereo not drawn) | inactive |  |
| COc1ccc(-c2nnc(SCc3cccnc3)o2)cc1 | inactive |  |
| O=C(Nc1cccc(Cl)c1Cl)c1ccccc1NC(=O)C1CC=CCC1C(=O)O (stereo not drawn) | inactive |  |
| O=C(CC(=O)N/N=C\c1ccc(F)cc1)NCCc1ccccc1 |  | 2.67% [at 0.501 µM] |
| O=C(Nc1nc2c(F)cc(F)cc2s1)C1COc2ccccc2O1 (stereo not drawn) |  | -9.43% [at 102 µM] |
| CC(NC(=O)c1ccccc1SCC(=O)N1CCCC1)c1ccccc1 (stereo not drawn) | inactive |  |
| CC(C)N(Cc1nnc(-c2ccc(Cl)cc2)o1)C(=O)C1=COCCO1 | inactive |  |
| Cc1cccc(-c2nc(SCC(=O)Nc3cc(C)on3)c3c(=O)n(C)c(=O)n(C)c3n2)c1 | inactive |  |
| COc1cccc(OC)c1C(=O)NC(=S)NCc1ccco1 | inactive |  |
| O=C(NCCCO)C(=O)Nc1c2c(nn1-c1ccccc1)CSC2 | 10 µM (active) |  |
| Cc1ccccc1CN1CCC(C(=O)Nc2ccc(Oc3cccnc3)cc2)CC1 | inactive |  |
| CCCCn1cc(S(=O)(=O)c2ccc(OCC)cc2)c(=O)c2cc(OC)c(OC)cc21 | inactive |  |
| Cc1ccc([C@@H]2CC=C(C(=O)O)[C@H](c3cccc(Cl)c3)N2S(=O)(=O)c2ccc(C)cc2)cc1 |  | 3.76% [at 2.33 µM] |
| COC(=O)c1sc(NC(=O)COC(=O)C2CCC2)c(C(=O)OC)c1C | inactive |  |
| Cc1ccc(S(=O)(=O)N(C)CC(=O)NCC(c2ccc(F)cc2)N2CCOCC2)cc1 (stereo not drawn) |  | 19.1% [at 12.7 µM] |
| O=C1CCN(CCCc2ccccc2)CCN1CCO | inactive |  |

| SMILES | Potency | activity, negative = inhibition |
| --- | --- | --- |
| Cc1ccccc1Nc1nc(N)nc(COC(=O)CCC(=O)c2ccc(F)cc2)n1 | inactive |  |
| Cc1ccc(OCC(=O)Nc2ccccc2C(=O)NC2CC2)cc1C | inactive |  |
| CCOCCCNC(=O)c1c(NC(=O)c2nc(SC)ncc2Cl)sc2c1CCCC2 | inactive |  |
| Cc1cccc(N2CCN(C(=O)CCSCc3ccccc3F)CC2)c1C | inactive |  |
| O=C(COC(=O)Cc1ccc(F)cc1)Nc1cc(S(=O)(=O)N2CCOCC2)ccc1N1CCCC1 | inactive |  |
| Cc1ccc(C)n1-c1nnc(N2CCC(C(=O)NCc3ccc(F)cc3)CC2)s1 | inactive |  |
| Cc1ccccc1NC(=O)COc1cccc2c1CCNC2=O |  | 2.09% [at 102 µM] |
| CCOC(=O)c1c(NC(=O)c2ccc(S(=O)(=O)N3CCCC(C)C3)cc2)sc2c1CCN(C(C)C)C2 (stereo not drawn) | inactive |  |
| O=c1ccnc(Nc2ccc(Cl)cc2)[nH]1 | inactive |  |
| CCc1nc(C)ccc1OCC(=O)N(CC)CC | 28.2 µM (active) |  |
| CC(=O)c1c(C)[nH]c(=S)c(C#N)c1-c1ccc(F)cc1 | 1.41 µM (active) |  |
| O=[N+]([O-])c1ccc(O)c(/C=N/Nc2ccccc2[N+](=O)[O-])c1 | 20 µM (active) |  |
| NS(=O)(=O)c1ccc(NC(=O)COc2ccc(S(=O)(=O)NC3CCCCC3)cc2)cc1 | inactive |  |
| O=[N+]([O-])c1ccccc1/C=C/CN1CCC(O)CC1 | 39.8 µM (active) |  |
| O=C(CSc1ccc(-c2ccccc2)nn1)NCC1CCCO1 (stereo not drawn) | 44.7 µM (active) |  |
| O=C(CCS(=O)(=O)c1cc(Br)cc2c1N(C(=O)C1CC1)CC2)Nc1ccc(Br)cc1F | inactive |  |
| COc1cc(C=O)c(Br)cc1OCC(=O)NCc1ccccc1 | inactive |  |
| CCOC(=O)c1ccc(N2C(=O)c3n[nH]c(C)c3C2c2ccc(O)c(OC)c2)cc1 (stereo not drawn) | inactive |  |
| Cc1ccc2[nH]c3c(=O)n(CC(=O)NC(C)C)ncc3c2c1 | inactive |  |
| Cn1c(=O)c2c(nc(SCC(=O)Nc3ccc(F)cc3)n2Cc2ccc(Cl)cc2)n(C)c1=O | inactive |  |
| CCOC(=O)N1CCc2c(sc3c2C(=O)NC(c2ccccc2F)N3)C1 (stereo not drawn) | inactive |  |
| Cc1cccc(NC(=O)c2ccc(COc3ccccc3[N+](=O)[O-])o2)n1 | inactive |  |
| CC1CCCN(c2cc3c(cc2F)c(=O)c(S(=O)(=O)c2cccc(Cl)c2)cn3Cc2ccccc2)C1 (stereo not drawn) | inactive |  |
| Cc1cccc2cc(CN(Cc3cccs3)C(=S)NCc3ccco3)c(=O)[nH]c12 | inactive |  |

| SMILES | Potency | activity, negative = inhibition |
| --- | --- | --- |
| CCOCCn1c(-c2ccccc2)nc2ccccc21 | inactive |  |
| Cc1ccccc1-c1n[nH]c(=S)n1C | 10 µM (active) |  |
| CC(=O)c1ccc(NC(=O)c2nc3nc(C)cc(C(F)F)n3n2)cc1 | inactive |  |
| Cc1[nH]c2ccc(C(=O)N3CCN(C)CC3)cc2c1C | inactive |  |
| CN(C)CC(C)(C)CNC(=O)c1cc(Br)cc(Br)c1O |  | -26.2% [at 102 µM] |
| CCOc1cc(N2CCOCC2)c(OCC)cc1NC(=O)COC(=O)[C@H](Cc1c[nH]c2ccccc12)NC(C)=O | inactive |  |
| CCCc1nnc(NC(=O)c2cccs2)s1 |  | -0.387% [at 12.7 µM] |
| COc1ccc(C(=O)C2CCCN(S(=O)(=O)c3cccc(C)c3)C2)c(C)c1 (stereo not drawn) |  | -2.54% [at 102 µM] |
| CCCCc1nn2c(=O)cc(COC(=O)c3ccc(NC(=O)c4ccccc4C)cc3)nc2s1 | inactive |  |
| COc1ccc(-c2nc(CS(=O)CC(=O)NCc3ccccc3)c(C)o2)cc1OC (stereo not drawn) | inactive |  |
| COc1ccc(C23NCCN2C(=O)c2ccccc23)cc1 (stereo not drawn) | inactive |  |
| COc1ccc(S(=O)(=O)N2CCC(C(=O)NCCC(=O)NCc3cccc(OC)c3)CC2)cc1 | inactive |  |
| COc1ccccc1CNC(=O)CSc1nc(=O)n(Cc2ccncc2)c2c1CCC2 |  | 3.71% [at 102 µM] |
| Cc1ccc(CNC(=O)CSc2c(C)cnc3c2c(=O)n(C)c(=O)n3C)cc1 | inactive |  |
| S=C(NCc1ccco1)Nc1ccc2c(c1)OCCO2 | 44.7 µM (active) |  |
| COc1ccc(CNC(=O)CN(c2ccc(OC)c(Cl)c2)S(=O)(=O)c2ccc(C)cc2)cc1 | inactive |  |
| COCCn1c(C)cc(C(=O)COC(=O)/C=C/c2cccc(OC)c2)c1C | 44.7 µM (active) |  |
| O=C(c1ccc(F)c(S(=O)(=O)N2CCOCC2)c1)N(CCc1ccccc1)Cc1ccccc1 |  | -4.88% [at 102 µM] |
| O=C(CSCc1c(Cl)cccc1Cl)NN1C(=O)c2ccccc2C1=O |  | -11.1% [at 2.33 µM] |
| CN1C(=O)c2cccc3c(N)ccc(c23)C1=O |  | -11.1% [at 2.33 µM] |
| Cc1nc2ccccn2c(=O)c1NC(=O)c1c(F)cccc1F | inactive |  |
| O=C(Nc1ccccc1C(=O)N1CCOCC1)c1ccc(Cl)cc1 | inactive |  |
| CC(C)c1ccc(N(C(=O)c2ccco2)C(C(=O)NC2CCCC2)c2cccnc2)cc1 (stereo not drawn) | inactive |  |
| COc1ccccc1NC(=O)C1=C(C)Nc2nc(SCC(=O)c3ccc(C)cc3)nn2C1c1ccccc1C (stereo not drawn) | inactive |  |

| SMILES | Potency | activity, negative = inhibition |
| --- | --- | --- |
| CSc1ccc(/C=N/N2CCN(Cc3ccccc3Cl)CC2)cc1 | 14.1 µM (active) |  |
| Cc1ccc(C(=O)N/C(=C\c2cn(C)c3ccccc23)C(=O)N2CCN(C)CC2)cc1 | 79.4 µM (active) |  |
| NCCCC[C@@H]1NC(=O)[C@H](CCC(=O)O)NC(=O)c2cc([N+](=O)[O-])cc(I)c2NCC[C@@H](C(N)=O)NC1=O | 14.1 µM (active) |  |
| Cc1cc(N2CCOCC2)nc2ccc(NC(=S)N3CCN(Cc4ccccc4)CC3)cc12 | 50.1 µM (active) |  |
| CCOC(=O)c1nn(-c2cccc(C)c2)cc1C(=O)c1ccccc1 |  | -45.6% [at 2.33 µM] |
| O=C(/C=C/c1ccc([N+](=O)[O-])o1)NNC(=O)c1ccc(F)cc1 | inactive |  |
| COc1ccc(N2C(=O)CNC2=S)cc1 | inactive |  |
| CC(=O)c1ccc(N2CCN(c3nc4c(S(=O)(=O)c5ccccc5)nnn4c4ccc(Cl)cc34)CC2)cc1 | inactive |  |
| O=C(NCc1cccc(Cl)c1)C1CCN(c2nnc(N3CCCC3=O)s2)CC1 | inactive |  |
| O=C(CC1C(=O)N(c2ccccc2)C(=O)N1CCc1cccs1)Nc1ccc(F)cc1 (stereo not drawn) | inactive |  |
| COc1ccc(CCNc2nc(-c3ccc(Cl)cc3)cc(C(F)(F)F)n2)cc1OC | inactive |  |
| CC(=O)N[C@@H](C)C(=O)N1CCC(n2nccc2NC(=O)CCCc2ccccc2)CC1 | inactive |  |
| COc1ccc(S(=O)(=O)n2cnc3ccccc32)c(C)c1 | inactive |  |
| Cc1nonc1C(=O)N/N=C/c1ccc(O)cc1 | inactive |  |
| Cc1ccc(C(C)C)c(OCCSc2nc3ccccc3n2CC(=O)O)c1 | inactive |  |
| O=[N+]([O-])c1ccc(N2CCN(c3ccc(O)cc3)CC2)c(Cl)c1 | 3.16 µM (active) |  |
| CCC(=O)Nc1nc(C)c(C(=O)Nc2cccc(Cl)c2)s1 | inactive |  |
| CCCCNC(=O)c1ccc(-n2c(=S)[nH]c3ccccc3c2=O)cc1 | inactive |  |
| COc1ccc(S(=O)(=O)c2c[nH]c(=S)[nH]c2=O)cc1Cl | 79.4 µM (active) |  |
| COc1ccc(-c2nc3sc(CCNS(=O)(=O)c4ccc(F)c(C)c4)c(C)n3n2)cc1 | inactive |  |
| CC1CCC(NC(=O)CNC(=O)c2ccc3ccccc3c2)CC1 (stereo not drawn) |  | 5.09% [at 0.501 µM] |

Source: PubChem BioAssay AID504332 (National Center for Advancing Translational Sciences (NCATS), 2011)
